# Laboratory results as given in PubChem BioAssay (Tox21).
# Inconclusive results are not listed. A call without a number means that no potency is given here. Unmarked numbers belong to inactive results. Calls of active or inactive are those of the source. Unless noted, calls come from the whole dose curve; as a rule, active = well fitted curve in the direction sought with a large enough effect in the repeat runs; inconclusive = weak or mixed curves; inactive = no such curve, though single readings can be large; an effect the other way counts as inactive or inconclusive.
# Experiments:
# [1] = qHTS assay to identify small molecule antagonists of the estrogen related receptor (ERR) signaling pathway (AID 1224819;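 note: luminescence from an ERR-driven luciferase reporter measured with One-Glo reagent; series mostly up to about 46 µM; nearly all actives have a fitted effect of over 50% in size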)
# Outline: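 ERR reporter cell line (NTP) plated at 2,000 cells/well, settled 6 h at 37C/5% CO2, then exposed to LOPAC compounds for 18 h at 37C. One-Glo luciferase luminescence read after 30 min at room temperature.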
# [2] = qHTS assay to identify small molecule agonists of the estrogen related receptor (ERR) signaling pathway (AID 1224820)
# Outline: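 Cells: ERR line from NTP, 2,000/well. Pre-incubation 6 h, 37 C/5% CO2. Compound (DMSO) pin transfer, 18 h 37 C. One-Glo, 30 min RT, luminescence.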
# [3] = system: estrogen-related receptor alpha (ERRalpha) with PGC-1alpha coactivator, human; experiment: qHTS assay to identify small molecule antagonists of the estrogen related receptor signaling pathway with the pleiotropic PPARgamma coactivator (PGC) (AID 1224821; calls by dose curve; note: nearly all actives have a fitted effect of over 50% in size; note: potency is the fitted concentration of half-maximal effect;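 for activity change, negative = inhibition: series mostly up to about 46 µM; lower luminescence signal means antagonism of PGC/ERR signalling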)
# Outline: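 Luminescent read-out (One-Glo, 30 min at room temperature) following 18 h treatment of PGC/ERR cells at 37 C with compounds delivered in DMSO. Cells had settled 6 h at 37 C/5% CO2 before dosing.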
# [4] = qHTS assay to identify small molecule antagonists of the estrogen related receptor signaling pathway with the pleiotropic PPARgamma coactivator (PGC) cell viability counter screen (AID 1224822; note: potency is the fitted concentration of half-maximal effect; for viability change, negative = cytotoxic: series mostly up to about 46 µM)
# Outline: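 PGC/ERR cells rested 6 h, then compound-treated 17.5 h at 37 C. CellTiter-Fluor added for 30 min at 37 C, viability measured by fluorescence intensity.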
# [5] = qHTS assay to identify small molecule agonists of the estrogen related receptor signaling pathway with the pleiotropic PPARgamma coactivator (PGC) (AID 1224823)
# Outline: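 Steps: plate PGC/ERR cells at 2,000 cells/well; incubate 6 h, 37 C/5% CO2; pin-transfer compounds (DMSO); incubate 18 h, 37 C; add One-Glo; 30 min RT; read luminescence.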
# [6] = qHTS assay to identify small molecule antagonists of the estrogen related receptor (ERR) signaling pathway from Tox21 library - cell viability counter screen (AID 1224834); note: nearly all actives have a fitted effect of over 30% in size; note: potency is the fitted concentration of half-maximal effect
# Outline: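 ERR reporter cells, 2,000 per well, rested 6 h, then exposed to compound in DMSO for 17.5 hours at 37 C. Viability read as fluorescence after 30 min with CellTiter-Fluor.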
# [7] = target: Luciferin 4-monooxygenase (Photinus pyralis) (UniProt P08659); experiment: qHTS assay to identify small molecule inhibitors of firefly luciferase (AID 1224835); note: nearly all actives have a fitted effect of over 25% in size; note: potency is the fitted concentration of half-maximal effect; for activity change, negative = inhibition: series mostly up to about 120 µM
# Outline: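 Inhibition of purified Photinus luciferase is measured by luminescence. Substrate levels (D-luciferin, ATP) sit at their KM values. Each compound is tested in a concentration series.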
# [8] = qHTS assay to identify small molecule agonists of the constitutive androstane receptor (CAR) signaling pathway - cell viability counter screen (AID 1224836); note: nearly all actives have a fitted effect of over 45% in size; note: potency is the fitted concentration of half-maximal effect; for viability change, negative = cytotoxic: series mostly up to about 92 µM
# Outline: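 Double-stable HepG2 hepatoma cells (hCAR plus CYP2B6-2.2kb) are treated for 23 h at 37 C with test compounds in 15-point concentration series. PK11195 at 0.75 uM final is co-added. Cell viability is quantified by CellTiter-Fluor.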
# [9] = qHTS assay to identify small molecule antagonists of the constitutive androstane receptor (CAR) signaling pathway - cell viability counter screen (AID 1224837); note: nearly all actives have a fitted effect of over 45% in size; note: potency is the fitted concentration of half-maximal effect
# Outline: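 HepG2 cells stably carrying hCAR and CYP2B6-2.2kb reporter, stimulated with 50 nM CITCO and compounds at 15 concentrations for 23 h at 37 C. Viability measured by CellTiter-Fluor fluorescence.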
# Luciferin 4-monooxygenase (Photinus pyralis), sequence (P08659 whole entry, looked up): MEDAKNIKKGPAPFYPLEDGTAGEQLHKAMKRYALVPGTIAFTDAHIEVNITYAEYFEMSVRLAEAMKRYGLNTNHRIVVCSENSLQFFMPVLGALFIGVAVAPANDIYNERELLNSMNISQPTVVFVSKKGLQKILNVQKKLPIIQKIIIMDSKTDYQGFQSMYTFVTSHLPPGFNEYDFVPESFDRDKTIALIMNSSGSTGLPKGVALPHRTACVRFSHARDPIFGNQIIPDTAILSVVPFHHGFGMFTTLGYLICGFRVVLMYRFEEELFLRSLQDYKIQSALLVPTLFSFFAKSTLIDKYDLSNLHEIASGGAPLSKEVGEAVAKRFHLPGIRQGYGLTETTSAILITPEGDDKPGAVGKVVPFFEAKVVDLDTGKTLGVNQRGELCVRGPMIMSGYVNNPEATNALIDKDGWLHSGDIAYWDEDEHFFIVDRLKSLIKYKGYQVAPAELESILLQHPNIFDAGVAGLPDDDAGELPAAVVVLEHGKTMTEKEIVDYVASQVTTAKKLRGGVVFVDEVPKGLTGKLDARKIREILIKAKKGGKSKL
smiles,measurement,setting,value
CCOC(=O)C1=C(O)C(=O)N(Cc2ccccc2)C1,Potency,[1],inactive
same,Potency,[2],inactive
same,Potency,[3],inactive
same,Potency,[4],inactive
same,Potency,[5],inactive
CCN(CC)c1ccc(N=Nc2ccccc2)cc1,Potency,[6],24.3 µM (active)
same,Potency,[7],0.502 µM (active)
O=C1NC(=O)c2c1c(-c1ccccc1)cc1[nH]c3ccc(O)cc3c21,Potency,[2],inactive
same,Potency,[3],inactive
same,Potency,[5],inactive
CC(C)N(CCC(=O)c1ccc2ccccc2c1)Cc1ccccc1,Potency,[2],inactive
same,Potency,[3],19.9 µM (active)
same,Potency,[5],inactive
CN(C)CCC(c1ccc(Br)cc1)c1ccccn1 (stereo unspecified),Potency,[4],inactive
CN(C)CCOc1ccc(/C(=C(/CCCl)c2ccccc2)c2ccccc2)cc1,Potency,[6],51 µM (active)
same,Potency,[7],inactive
CN(C/C=C/c1ccccc1)Cc1cccc2ccccc12,Potency,[6],inactive
same,Potency,[7],inactive
same,Potency,[8],inactive
NC(=NCc1ccccc1)NC(=O)c1nc(Cl)c(N)nc1N,Potency,[2],inactive
same,Potency,[3],inactive
same,Potency,[5],inactive
CN1CCN(c2ccccc2/C=C2\SCCN(c3ccc(Cl)c(Cl)c3)C2=O)CC1,Potency,[6],54.5 µM (active)
same,Potency,[7],inactive
same,Potency,[8],43.3 µM (active)
same,Potency,[9],24.3 µM (active)
COc1ccccc1N1CCN(CCCCNC(=O)c2ccc3ccccc3c2)CC1,Potency,[2],inactive
same,Potency,[5],inactive
CCOC(=O)N1CCN(/[N+]([O-])=N/Oc2ccc([N+](=O)[O-])cc2[N+](=O)[O-])CC1,Potency,[2],inactive
same,Potency,[4],13.9 µM (active)
same,Potency,[5],inactive
CCCCCCCCCCCCCCCCCCNC(=O)OC1CCN(C(=O)OC[C@H](COC(=O)N(Cc2cccc[n+]2CC)C(=O)c2ccccc2OC)OC)CC1,Potency,[6],26.6 µM (active)
same,Potency,[7],inactive
same,Potency,[8],inactive
O=C(Nc1ccccc1)c1cc(Cl)ccc1O,Potency,[6],15.4 µM (active)
same,Potency,[7],3.99 µM (active)
same,Potency,[8],24.3 µM (active)
COC(=O)C1=C(C)NC(C)=C([N+](=O)[O-])C1c1ccccc1C(F)(F)F (stereo unspecified),Potency,[2],inactive
same,Potency,[5],inactive
CC1=C(C(=O)O)N2C(=O)[C@@H](NC(=O)C(N)C3=CCC=CC3)[C@H]2SC1 (stereo partly specified),Potency,[4],inactive
NS(=O)(=O)C#Cc1ccccc1,Potency,[2],inactive
same,Potency,[5],inactive
O=C(CCCCCN1CCN(c2ccccc2-c2ccccc2)CC1)NC1CCCc2ccccc21 (stereo unspecified),Potency,[2],inactive
same,Potency,[5],inactive
CCCCC/C=C\C=C\C(=O)OCC,Potency,[6],71.5 µM (active)
same,Potency,[7],inactive
Cc1cccc(C2CN(C)CCc3c2cc(O)c(O)c3Cl)c1 (stereo unspecified),Potency,[2],inactive
same,Potency,[3],inactive
same,Potency,[5],inactive
CN1CCN(CCCN2c3ccccc3Sc3ccc(C(F)(F)F)cc32)CC1,Potency,[2],inactive
same,Potency,[3],inactive
same,Potency,[6],29.8 µM (active)
same,Potency,[7],inactive
same,Potency,[8],inactive
same,Potency,[9],inactive
c1ccc(C[P+](c2ccccc2)(c2ccccc2)c2ccccc2)cc1,Potency,[6],21.7 µM (active)
same,Potency,[7],inactive
same,Potency,[8],30.6 µM (active)
Cc1ccc(Cl)c(N)c1Cl,Potency,[6],inactive
same,Potency,[7],inactive
same,Potency,[8],inactive
CN1CCN(CCCN2c3ccccc3Sc3ccc(Cl)cc32)CC1,Potency,[4],27.6 µM (active)
same,Potency,[6],29.8 µM (active)
same,Potency,[7],inactive
same,Potency,[8],inactive
O=c1oc(Cl)c(Cl)c2ccccc12,Potency,[2],inactive
same,Potency,[5],inactive
CN1CCCC1CCOC(C)(c1ccccc1)c1ccc(Cl)cc1 (stereo unspecified),Potency,[2],inactive
same,Potency,[3],inactive
same,Potency,[5],inactive
O=C(CCCCCCCCc1cccnc1)N1CCC(C=C(c2ccccc2)c2ccccc2)CC1,Potency,[6],54.5 µM (active)
same,Potency,[7],inactive
CC(=O)/C=C1\C(=O)N(C)c2ccccc21,Potency,[2],inactive
same,Potency,[3],28.7 µM (active)
same,Potency,[5],inactive
CSc1ccc(O)cc1C,Potency,[6],inactive
same,Potency,[7],inactive
same,Potency,[8],inactive
C[C@H]1O[C@@H](O[C@H]2CC[C@@]3(C)[C@H](CC[C@@H]4[C@@H]3C[C@@H](O)[C@]3(C)[C@@H](C5=CC(=O)OC5)CC[C@]43O)C2)C[C@H](O)[C@@H]1O[C@H]1C[C@H](O)[C@H](O[C@H]2C[C@H](O)[C@H](O[C@@H]3O[C@H](CO)[C@@H](O)[C@H](O)[C@H]3O)[C@@H](C)O2)[C@@H](C)O1,Potency,[6],0.168 µM (active)
same,Potency,[7],inactive
CCN(CC)CC#CCOC(=O)C(O)(c1ccccc1)C1CCCCC1 (stereo unspecified),Potency,[2],inactive
same,Potency,[5],inactive
O=[N+]([O-])c1ccc2c(c1)S(=O)(=O)C=C2,Potency,[2],inactive
same,Potency,[4],11.4 µM (active)
O=C(O)CN(CCCN(CC(=O)O)CC(=O)O)CC(=O)O,"viability change, negative = cytotoxic",[6],11.6% [at 19 µM]
same,"activity change, negative = inhibition",[7],0.284% [at 23.6 µM]
same,"viability change, negative = cytotoxic",[8],-21.6% [at 19 µM]
COc1ccc(/C=C/c2nc(NCCCN(C)C)c3ccccc3n2)cc1,Potency,[2],inactive
same,Potency,[3],23.7 µM (active)
same,Potency,[5],inactive
c1ccc2cc3c4ccccc4c4ccccc4c3cc2c1,Potency,[6],inactive
Oc1ccc(/C=C/c2ccc(/C=C/c3ccc(O)cc3)c(Br)c2)cc1,Potency,[2],inactive
same,Potency,[3],inactive
same,Potency,[5],inactive
Nc1nc(N)c(N=O)c(OCC2CCCCC2)n1,Potency,[2],inactive
same,Potency,[3],inactive
same,Potency,[5],inactive
Cc1cc(C)c(O)c(C(C)(C)C)c1,Potency,[6],inactive
same,Potency,[7],inactive
same,Potency,[8],inactive
same,Potency,[9],inactive
COc1cccc(-c2ccc(/C=C\CN3CCCCCC3)cc2Cl)c1,Potency,[6],inactive
same,Potency,[7],inactive
same,Potency,[8],inactive
Clc1ccc2c(c1)N=C(N1CCNCC1)c1ccccc1N2,Potency,[3],inactive
same,Potency,[5],inactive
C=CCN1CCc2c(cc(O)c(O)c2Br)[C@@H](c2ccccc2)C1,Potency,[2],inactive
same,Potency,[4],inactive
same,Potency,[5],inactive
Nc1c(S(=O)(=O)O)cc(Nc2ccc(Nc3nc(Cl)nc(Nc4ccc(S(=O)(=O)O)cc4)n3)c(S(=O)(=O)O)c2)c2c1C(=O)c1ccccc1C2=O,Potency,[2],inactive
same,Potency,[3],18.8 µM (active)
same,Potency,[5],inactive
C=C(C)C1CCC(C)CC1O (stereo unspecified),Potency,[6],inactive
same,Potency,[7],inactive
same,Potency,[8],inactive
same,Potency,[9],inactive
C=CC(=O)OCC(Br)CBr (stereo unspecified),Potency,[6],inactive
same,Potency,[7],inactive
same,Potency,[8],inactive
same,Potency,[9],inactive
Cc1ccc2sc3cccc(C)c3c2c1,Potency,[6],inactive
same,Potency,[7],inactive
same,Potency,[8],inactive
same,Potency,[9],inactive
CC(C)=NNC(N)=S,Potency,[6],inactive
same,Potency,[7],inactive
same,Potency,[8],inactive
same,Potency,[9],inactive
O=C1OCc2ccccc21,Potency,[6],inactive
same,Potency,[7],inactive
same,Potency,[8],inactive
same,Potency,[9],inactive
CC(C)(C)c1cc(CCC(=O)OCCSCCOC(=O)CCc2cc(C(C)(C)C)c(O)c(C(C)(C)C)c2)cc(C(C)(C)C)c1O,Potency,[6],inactive
same,Potency,[7],inactive
same,Potency,[8],inactive
same,Potency,[9],inactive
